# Hits are enriched below; roughly 2.6% of the tested compounds scored in any of these assays.
# PABP FP inh = PABP-poly(A) binding inhibition | PABP-poly(A) RNA binding, fluorescence polarization | calls only at 35 µM | actives 1% (n = 290,000) | AID 2014;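 note: calls also rest on retests at 20 µM and on dose response follow-up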
# Target sequence (P11940 whole entry, looked up): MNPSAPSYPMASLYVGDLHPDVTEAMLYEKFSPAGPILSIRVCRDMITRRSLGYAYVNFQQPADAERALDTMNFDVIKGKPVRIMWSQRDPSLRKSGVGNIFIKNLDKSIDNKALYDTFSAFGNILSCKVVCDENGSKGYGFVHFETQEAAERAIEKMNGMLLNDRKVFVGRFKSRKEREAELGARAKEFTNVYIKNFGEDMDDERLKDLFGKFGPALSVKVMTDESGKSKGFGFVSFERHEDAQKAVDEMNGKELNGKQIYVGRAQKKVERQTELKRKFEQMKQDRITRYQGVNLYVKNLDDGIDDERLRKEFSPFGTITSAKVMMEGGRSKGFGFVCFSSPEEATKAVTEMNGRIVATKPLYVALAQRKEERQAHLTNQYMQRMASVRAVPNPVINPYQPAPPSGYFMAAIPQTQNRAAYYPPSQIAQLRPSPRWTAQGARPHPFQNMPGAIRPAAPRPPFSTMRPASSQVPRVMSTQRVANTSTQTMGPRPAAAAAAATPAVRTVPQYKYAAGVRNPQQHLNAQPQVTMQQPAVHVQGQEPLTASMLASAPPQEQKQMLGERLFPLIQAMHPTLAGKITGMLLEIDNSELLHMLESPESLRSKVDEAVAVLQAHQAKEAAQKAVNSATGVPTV
# PABP1 MLLE inh = blocks PAM2 peptide binding to the PABP1 MLLE domain; P11940; GST-MLLE / FITC-PAM2 fluorescence polarization; inhibition, % at 20 µM; actives 0.36% (n = 360,000); in the data active = inhibition above about 35%, passing the limit was not always enough;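 note: plate controls were DMSO wells with GST-MLLE for no effect and wells lacking GST-MLLE protein for full effect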
# A3A deaminase = blocks human APOBEC3A ssDNA deamination | recombinant A3A, FAM/TAMRA ssDNA deamination fluorescence | inhibition, % at 20 µM | AID 493011 | actives 0.41% (n = 330,000) | P31941;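 active = at least 40% inhibition at 20 µM here, with at most 30% in a related deaminase screen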;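 note: plate controls were A3A with DMSO for no effect and wells lacking A3A enzyme for full effect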
# APOBEC3G inh = APOBEC3G (human) deaminase inhibition; recombinant A3G, ssDNA deamination FAM/TAMRA fluorescence; inhibition, % at 20 µM; actives 0.28% (n = 330,000);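 active = inhibition of at least 40% at 20 µM, with no more than 30% in the related APOBEC3A deaminase screen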;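 note: plate controls were DMSO wells with A3G for no effect and wells lacking A3G enzyme for full effect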
# eIF4H FP inh = inhibitors of RNA binding by human eIF4H; Q15056; eIF4H fluorescence polarization binding assay; inhibition, % at 35 µM; actives 0.94% (n = 290,000); AID 2012;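 note: calls also rest on retests at 20 µM and on dose response follow-up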
# PHOSPHO1 inh = inhibitors of human PHOSPHO1 phosphatase | Q8TCT1 | recombinant PHOSPHO1, absorbance phosphatase assay | inhibition, % at 13.3 µM | actives 1.1% (n = 290,000) | AID 1565; in the data active = inhibition above about 60%
# Starred values were filed as active, the others as inactive; i = inactive; ? = inconclusive; . = not tested or not shown; + = active, no number. Unless noted, the rule behind the calls is not given here.
SMILES,PABP FP inh,PABP1 MLLE inh,A3A deaminase,APOBEC3G inh,eIF4H FP inh,PHOSPHO1 inh
CCCS(=O)(=O)NC(=O)C1(C)CCCN(C(=O)c2cncc(Br)c2)C1 (centres undefined),.,13.7,.,.,.,.
CCC1CCCCN1C(=S)NC1CCCCC1 (centres undefined),i,-125.8,0.4,-3.1,-7.2,4.9
COC(=O)Cn1c(=O)c2c(nc3n2CCCN3CCc2ccc(OC)c(OC)c2)n(C)c1=O,i,-7.7,-4.8,-7.8,-11.2,.
O=C(Oc1ccccc1)c1ccc(-n2cnnn2)cc1,i,-11.0,-1.0,-3.9,11.6,14.8
CCOC(=O)c1sc(N)c(C(=O)OC)c1C,i,-4.8,-3.4,-5.6,-7.3,26.2
Cc1cc(C)nc(NC(=S)Nc2cccc(F)c2)c1,i,31.9,0.7,3.6,-2.2,-8.1
Cc1cc(C)c2c(CN3CCCC3)cc(=O)oc2c1,.,-1.8,.,.,.,.
O=C(CNC(=O)c1cccs1)c1ccc([N+](=O)[O-])cc1,?,-9.2,0.4,-2.4,-4.8,67.3*
Cc1[nH]nc2c1C(c1ccc(-c3ccc(Cl)cc3)o1)C(C#N)=C(N)O2 (centres undefined),i,-1.2,1.6,-2.1,17.5,20.7
CC1CC(C)CN(c2ccc(-n3cnnn3)cc2[N+](=O)[O-])C1 (centres undefined),i,2.2,3.1,3.8,4.7,60.1*
Cc1cc(C(=O)CSc2n[nH]c(N)n2)c(C)n1C1CC1,i,4.8,-3.1,-4.8,-5.9,95.9*
CC(C)N1CCc2c(sc(N)c2C#N)C1,i,-3.3,-1.2,-9.7,?,11.4
Cc1cc(OCC(=O)NC(Cc2c[nH]c3ccc(O)cc23)C(=O)O)c2c(C)c(C)c(=O)oc2c1 (centres undefined),i,6.2,1.8,-0.3,41.4,13.5
Cc1c(C(=O)Nc2c(C)n(C)n(-c3ccccc3)c2=O)oc2ccc(Cl)cc12,i,-2.2,1.0,-0.5,-4.0,70.6*
CC(NC(=O)NC(=O)c1ccc(F)cc1)C1CC1 (centres undefined),.,8.5,-4.1,-6.3,.,.
CC1CCN(C(=S)NC(=O)c2cccc([N+](=O)[O-])c2)CC1,i,24.7,1.8,-2.5,-10.3,-1.9
[O-]/C(=C(\C(=S)Nc1cccc2ccccc12)[n+]1ccccc1)c1ccc(OC(F)F)cc1,i,-5.0,.,.,8.3,31.7
C=C(C)CSc1nc2nc(C)c(Br)cc2[nH]1,i,-49.7,1.2,11.2,3.7,82.7*
CC(C)NC(=O)c1cccc2c1-c1ccccc1C2=O,i,6.4,-0.2,-7.0,3.3,31.3
Cc1ccc(Nc2c([N+](=O)[O-])ccc3c2=NC2(CCCCC2)N=3)cc1,i,39.4*,2.5,3.1,-4.3,-9.1
Cc1ccc(P(=O)(CSC(=N)N)c2ccc(C)cc2)cc1,i,27.5,-5.6,-9.5,3.4,3.4
COc1ccc(Cl)cc1S(=O)(=O)N1CCCC1,i,4.4,-0.9,-2.7,-5.7,11.6
O=c1c2ccccc2[nH]c2ccc(O)cc12,+,26.2,20.5,19.8,91.9*,0.0
N#Cc1ccccc1NC(=O)COC(=O)/C=C/c1cn(-c2ccccc2)nc1-c1ccc(Cl)cc1,i,-7.2,.,.,-8.8,60.0*
CCOC(=O)N1CCN(c2nc3ccccc3nc2C(C#N)C(=O)NCCc2ccccc2)CC1 (centres undefined),+,-6.0,5.2,0.7,45.7,-16.0
SMILES,PABP FP inh,PABP1 MLLE inh,A3A deaminase,APOBEC3G inh,eIF4H FP inh,PHOSPHO1 inh
CC1(c2ccc3noc(-c4ccc(F)cc4)c3c2)OCCO1,i,67.7*,-1.1,-2.7,10.8,18.2
C/C(=N/NC(=O)CNc1ccc(C)cc1)c1ccc(Cl)cc1,i,-2.0,-0.5,-1.1,-11.7,24.6
Nc1nc2ccc(S(=O)(=O)N3CCCCC3)cc2s1,i,42.1*,1.7,-1.7,-4.6,50.4
CCn1c(CSc2nc3ccccc3s2)nnc1SCC(=O)c1ccc(O)cc1O,i,-67.9,-2.1,-6.4,5.9,83.3*
Cc1ccc(-c2nc(N)s[n+]2-c2ccccc2)cc1,i,40.2*,.,.,3.5,11.1
O=C(NC(=S)N(CCO)Cc1ccccc1)c1ccc(S(=O)(=O)N2CCCC2)cc1,i,21.3,-5.7,-3.5,-8.6,-40.6
O=C(NCCc1ccccc1)C1CC(=O)N(c2ccc3c(c2)OCCO3)C1 (centres undefined),.,-1.9,-3.4,-12.7,.,.
C#CCSc1nccc(-c2nn(-c3ccc(C)cc3)ccc2=O)n1,i,17.4,1.7,0.6,-8.6,80.9*

# Screening results deposited in PubChem BioAssay by Sanford-Burnham Center for Chemical Genomics.
